The list is not random: actives were taken first. Their share in the collection is about 12%.
Sfp inh: blocks B. subtilis Sfp PPTase activity; Biochemical Sfp PPTase activity, qHTS; AID 1490; hit rate 3.5% among 310,000; Q9F4F7; Potency, µM, most hits filed as inhibitors;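 also: the enzyme is Sfp with the accession as filed and its product quenches rhodamine fluorescence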
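With Hepes-Na pH 7.6 buffer containing 10 mM MgCl2, Sfp (15 nM) modified BHQ-2-YbbR (12.5 uM) using rhodamine-CoA (5 uM). Two reads 30 minutes apart at 525/598 nm yielded each well's rate.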
JMJD2A Tudor inh: blocks the human JMJD2A Tudor domain. AlphaScreen JMJD2A-Tudor / H3K4me3 peptide binding. Potency, µM (top dose mostly 114 µM), usual class: inhibitors. hit rate 4.4% among 390,000. O75164; also: nearly all actives have a fitted effect of over 50% in size
L3MBTL1 block: blocks human L3MBTL1; hit rate 0.66% among 230,000; Potency, µM (doses to about 57.1 µM), most hits filed as inhibitors; AID 485360; AlphaScreen L3MBTL1–H3K9me1 peptide binding; also: nearly all actives have a fitted effect of over 60% in size
Target sequence (Q9Y468 whole entry, looked up): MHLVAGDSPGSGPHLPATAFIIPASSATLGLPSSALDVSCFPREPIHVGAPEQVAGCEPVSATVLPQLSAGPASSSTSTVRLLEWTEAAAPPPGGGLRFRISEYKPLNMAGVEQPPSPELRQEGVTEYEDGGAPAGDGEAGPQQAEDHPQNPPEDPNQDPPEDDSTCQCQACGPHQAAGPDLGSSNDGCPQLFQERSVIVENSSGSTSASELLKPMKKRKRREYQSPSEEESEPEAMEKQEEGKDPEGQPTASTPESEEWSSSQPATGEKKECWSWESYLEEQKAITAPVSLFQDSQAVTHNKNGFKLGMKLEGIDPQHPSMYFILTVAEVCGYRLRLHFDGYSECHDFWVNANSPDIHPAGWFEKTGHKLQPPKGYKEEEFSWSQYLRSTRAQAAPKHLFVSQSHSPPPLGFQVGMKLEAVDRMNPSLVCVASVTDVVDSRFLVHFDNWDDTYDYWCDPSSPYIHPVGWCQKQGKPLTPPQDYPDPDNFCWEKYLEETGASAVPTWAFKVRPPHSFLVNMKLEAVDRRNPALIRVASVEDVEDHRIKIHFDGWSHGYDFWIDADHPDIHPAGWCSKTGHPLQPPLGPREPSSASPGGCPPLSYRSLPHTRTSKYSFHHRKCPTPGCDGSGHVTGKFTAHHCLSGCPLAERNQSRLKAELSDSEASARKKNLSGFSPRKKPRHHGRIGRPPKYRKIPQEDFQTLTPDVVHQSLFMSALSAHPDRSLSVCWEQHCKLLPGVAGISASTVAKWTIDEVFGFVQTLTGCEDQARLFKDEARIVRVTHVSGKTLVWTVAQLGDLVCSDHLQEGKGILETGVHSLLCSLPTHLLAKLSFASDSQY
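Read-out is AlphaScreen signal from streptavidin donor and nickel chelate acceptor beads (10 ug/mL final each) bridging L3MBTL1 (50 nM) and biotinylated K9-monomethylated H3(1-15) peptide (75 nM), after 30 min compound exposure at room temperature.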
G9a inh: blocks human histone lysine methyltransferase G9a | G9a H3K9 monomethylation, AlphaScreen, 2 h | hit rate 8.8% among 350,000 | Potency, µM (top dose mostly 102 µM), most hits filed as inhibitors | Q96KQ7; also: nearly all actives have a fitted effect of over 75% in size
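Readings reflect AlphaScreen signal from monomethyl-H3K9 antibody detection. HMT at 20 nM; substrate b-H3K9 500 nM; cofactor SAM 20 uM; 2 h RT reaction; compounds tested as titrations in qHTS with 15 min preincubation.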
BAZ2B block: blocks human BAZ2B; AlphaScreen BAZ2B-H3K14Ac peptide displacement; Potency, µM (series often up to 114 µM), most hits filed as inhibitors; hit rate 4.4% among 360,000; also: nearly all actives have a fitted effect of over 60% in size
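In this displacement format the biotinylated H3(5-23) peptide acetylated at Lys14 serves as ligand at 50 nM, with BAZ2B at 50 nM in PBS pH 7.4 containing 0.01% Tween-20. Donor and acceptor beads are 10 ug/mL final.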
HP1b chromo inh: HP1-beta chromodomain-methylated histone interaction inhibition | hit rate 0.56% among 390,000 | AlphaScreen HP1-beta / biotin-H3K9me3 peptide binding | Potency, µM (series often up to 114 µM), actives largely listed as inhibitors | P83916 | AID 540317; also: nearly all actives have a fitted effect of over 70% in size
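AlphaScreen: HP1-beta (50 nM) preformed 30 min with biotin-H3(1-18)K9me3 peptide (50 nM) in PBS pH 7.4, 0.01% Tween-20. Compound added for 30 min at RT, then streptavidin donor/nickel chelate acceptor beads (10 ug/mL) for 30 min.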
A number is an active result; - = inactive; ? = inconclusive; . = not tested or not shown; [ ] = another dose, or the depositor's remark. Calls follow the shape of the dose curve; as a rule, active = well fitted curve in the direction sought with a large enough effect; inconclusive = small, poorly fitted or top-dose-only effect, or another doubt; inactive = no such curve, though single readings can be large; an effect the other way counts as inactive or inconclusive.

SMILES	Sfp inh	JMJD2A Tudor inh	L3MBTL1 block	G9a inh	BAZ2B block	HP1b chromo inh
COc1cc(OC)c(OC)cc1CN1CCN(C(=O)CC(C)C)CC1	-	1.58µM	-	17.8µM	?	?
Cc1ccc(S(=O)(=O)Nc2ccc(O)c3ncccc23)cc1	-	40µM	.	?	22µM	-
Cc1nc(NC(=O)C(Cl)Cl)sc1C(=O)N(C)C	-	79.4µM	?	?	?	-
Cc1cccc(NC(=O)C2CCN(c3nnc(C)c4c(C)n(-c5ccccc5)nc34)CC2)c1C	.	-	.	-	-	-
COc1ccc(NS(=O)(=O)c2cc(OC)ccc2NC(=O)c2cc(C)oc2C)cc1	-	?	-	79.4µM	-	-
CC(C)OCCOc1ccc2oc(-c3ccco3)cc(=O)c2c1	-	?	?	-	56.2µM	?
CCOC(=O)C1CCCN(C(=O)Cn2cnc3c2c(=O)n(C)c(=O)n3C)C1 (stereo not given)	-	-	-	-	-	-
CCNc1ccc(N=Nc2c(C)n(C)n(-c3ccccc3)c2=O)cc1	-	-	-	?	32µM	-
Cc1cccc(N(C)c2nc3ccccc3c3nnc(C)n23)c1	.	-	.	?	-	-
Cc1ccc2nc(N3CCC(C(=O)N4CCN(c5cccc(C)c5C)CC4)CC3)[nH]c2c1	.	?	.	-	-	-
Nc1nc(NC(=O)c2ccccc2)nn1-c1ccccc1	-	-	-	-	?	-
CC(C)=CCC/C(C)=C/COc1c2ccoc2cc2oc(=O)ccc12	.	-	.	.	.	-
Cc1ccc(NC(=O)c2cc(CN3CCOCC3)on2)cc1Cl	.	-	.	-	-	-
CCOc1cc(CN2CCCCCC2)ccc1OC	-	2.2µM	-	.	?	-
CCOc1ccc(S(=O)(=O)NCC(c2ccc(N(C)C)cc2)N2CCCC2)cc1 (stereo not given)	.	?	.	20µM	35.5µM	-
Cc1ccc(NC(=O)CCCc2nc3ccccc3c(=O)[nH]2)c(Cl)c1	.	-	-	-	-	-
Cc1ccc(NCCC(=O)c2cccc([N+](=O)[O-])c2)c(C)c1	-	31.6µM	?	?	28.2µM	?
COc1ccc(/C=N/Nc2nc(-c3ccc(C)cc3)c(NC(C)=O)s2)cc1	-	56.2µM	-	10µM	?	?
Cc1ccc(Nc2nc(C(=O)N3CCC(C(=O)N4CCN(C)CC4)CC3)cs2)cc1	-	?	-	50µM	-	-
COc1ccc(CNC(=O)c2ccc3c(c2)CCN3S(=O)(=O)c2ccc(C)cc2)cc1	.	-	.	-	-	-
CCN(Cc1ccccc1)C(=O)CCc1nc(-c2ccc(C)cc2)no1	-	-	-	-	-	-
CCOC(=O)N1CCN(C(=O)NC2CCCCC2)CC1	-	-	-	-[0.0925 µM]	-	-
CCOC(=O)C1=C(CC)OC(N)=C(C#N)C1c1ccsc1 (stereo not given)	?	-	-	56µM	?	-
COc1cccc(NC(=O)c2sc3nc(C)c(C(=O)Nc4ccc(C)cc4C)c(-c4ccc(Br)cc4)c3c2N)c1	.	-	.	-	-	-
Brc1cccc(C2Nc3cccc4cccc(c34)N2)c1	-	-	.	35µM	?	-
SMILES	Sfp inh	JMJD2A Tudor inh	L3MBTL1 block	G9a inh	BAZ2B block	HP1b chromo inh
COCCn1c(=O)c(-c2cc(F)cc(F)c2)nc2cnc(OCc3ccccc3)nc21	-	.	.	-[12.7 µM]	.	.
Cc1cccc(N2CCc3c2nc2ccc(Br)cc2c3N)c1	13µM	-	-	?	-	-
C=CCn1c(SCc2nc(N)nc(N(C)C)n2)nnc1-c1cccnc1	-	-	-	50.1µM	?	-
COc1ccc(N2CCN(C(=O)C3(S(=O)(=O)c4ccc(C)cc4)CC3)CC2)cc1	-	-	.	70.8µM	-	-
CN1OC[C@@H]2CN(Cc3ccccc3)[C@H](c3cccc(Oc4ccccc4)c3)C[C@@H]21	.	-	.	.	.	-
COC(=O)c1ccc(C2c3c(oc4ccc(Cl)cc4c3=O)C(=O)N2CCN2CCOCC2)cc1 (stereo not given)	-	-	.	20µM	-	-

Source: PubChem BioAssay
